TEAD-YAP block = TEAD-YAP interaction inhibition, primary screen, TEAD-YAP interaction inhibitor project, luminescence, HEK-TIYL cells. AID 1259422, 2018. inhibition, % at 9.12 µM. 1.4% of 640,000 active. TEAD-Gal4/YAP UAS-luciferase luminescence; in the data active = inhibition above about 32%;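 also: 0% = median of test compound wells and 100% = reference inhibitor wells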
GPR151 activ = activators of human GPR151, primary screen, cell-based, PathHunter beta-arrestin, luminescence; activation, % at 11.2 µM; AID 1508602, 2020; PathHunter beta-arrestin GPR151 cells; 1% of 650,000 active; in the data active = activation above about 4.9%;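 also: 0% = median of compound wells and 100% = cells with positive control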
MITF inh = MITF inhibitors, primary screen, biochemical, AlphaScreen, human; 0.91% of 650,000 active; Microphthalmia-associated transcription factor (Homo sapiens), O75030; inhibition, % at 2.6 µM; AID 1259374, 2018; AlphaScreen MITF homodimerization, bead proximity signal; in the data active = inhibition above about 50%;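 also: 0% = vehicle wells with protein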
Target sequence (O75030 whole entry, looked up): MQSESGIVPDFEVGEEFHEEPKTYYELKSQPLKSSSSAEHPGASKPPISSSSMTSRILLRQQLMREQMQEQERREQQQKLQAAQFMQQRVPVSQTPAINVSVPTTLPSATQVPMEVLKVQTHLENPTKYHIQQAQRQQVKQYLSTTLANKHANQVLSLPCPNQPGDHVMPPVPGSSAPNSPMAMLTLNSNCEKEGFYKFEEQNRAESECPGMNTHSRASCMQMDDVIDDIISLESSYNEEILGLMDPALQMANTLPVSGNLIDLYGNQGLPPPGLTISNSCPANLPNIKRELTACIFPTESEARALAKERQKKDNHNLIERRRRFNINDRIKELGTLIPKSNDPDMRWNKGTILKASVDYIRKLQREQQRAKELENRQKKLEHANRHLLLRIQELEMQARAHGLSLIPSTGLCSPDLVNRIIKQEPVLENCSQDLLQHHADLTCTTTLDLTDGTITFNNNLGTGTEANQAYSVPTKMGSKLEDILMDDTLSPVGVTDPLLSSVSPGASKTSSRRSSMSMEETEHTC
FBW7 activator = FBW7 E3 ligase activators, primary screen, biochemical, AlphaScreen, human; AID 1259310, 2017; 0.13% of 650,000 active; AlphaScreen FBW7–phospho-cyclin E peptide binding, activator screen; F-box/WD repeat-containing protein 7 (Homo sapiens), Q969H0; normalized activity (activation), % at 26.1 µM; in the data active = normalized activity above about 1.9%;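 also: purified mutant Fbw7 with reduced substrate affinity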
* hit, by the source's call. An excerpt weighted towards active compounds, which were near 3.5% of everything screened.

SMILES	TEAD-YAP block	GPR151 activ	MITF inh	FBW7 activator
N#C/C(=C\c1ccc(O)c(O)c1)C(=O)NCCCNC(=O)/C(C#N)=C/c1ccc(O)c(O)c1	1	-1	96*	0
CC(C)c1cc(C(=O)Nc2cccc(O)c2)no1	81*	-4	12	0
COc1cc(OC)cc(C(=O)Nc2cc(C(=O)N3c4ccc(F)cc4CCC3C)ccc2N2CC3CC(C2)c2cccc(=O)n2C3)c1 (configuration not stated)	-6	-1	1	0
CCOc1ccccc1-n1c(C)cc(/C=C2\C(=N)N3C(C)=CSC3=NC2=O)c1C	7	1	-2	1
CCc1cc(CC)c2c(=O)c3ccccc3sc2c1	3	-1	8	0
CC1CCCCC1NC(=O)c1cc(Sc2ccc(Cl)cc2)nc2ccccc12 (configuration not stated)	-1	0	-28	0
O=C(O)c1cccc2c1NC(c1ccccc1)C1CC=CC21 (configuration not stated)	2	1	26	0
c1ccc2cc(-c3cnn4c(NC5CCCNC5)ccnc34)ccc2c1 (configuration not stated)	65*	0	0	0
O=C1/C(=C/c2ccc(I)o2)SC(=S)N1Cc1cccnc1	5	-1	-3	0
Cc1ccc(C(C)(C)C)c(OCC(=O)Nc2nccs2)c1	50*	-1	11	0
CC(=O)C(C)Oc1cc(O)c2c(=O)cc(-c3ccccc3)oc2c1 (configuration not stated)	-22	0	0	0
O=C(N/N=C/c1cc(Cl)cc(Br)c1O)c1ccccc1O	57*	1	27	0
CCOC(=O)C1CCN(c2c(NCc3ccc(Cl)cc3)c(=O)c2=O)CC1	67*	-1	1	0
c1ccc(-n2cnc3c(NCc4nc5ccccc5[nH]4)nc(-c4ccc(N5CCOCC5)nc4)nc32)cc1	44*	0	11	0
OCCn1c(-c2ccccc2)nc(=S)c2c1CCCC2	7	2	16	0
O=C1c2ccccc2S(=O)(=O)N1Cc1ccccc1	-2	1	4	0
NC(=O)c1ccccc1NC(=O)c1ncoc1-c1ccccc1C(F)(F)F	49*	-2	0	0
CC(=O)OC1c2ccccc2NC(c2ccccc2)C1(C)C (configuration not stated)	-6	1	-6	0
CCOc1cc(/C=C(/C#N)C(=O)Nc2ccc(O)cc2)ccc1O	50*	1	-12	0
Cc1csc2ncc(C(=O)NCCCO)c(=O)n12	11	-1	-6	0
CC(C)n1cnc2c(NC3CC3)nc(-c3ccc(C(N)=O)cc3)nc21	40*	-1	13	1
COc1ccccc1-c1c(C(F)(F)F)oc2cc(OC(=O)N3CCOCC3)ccc2c1=O	52*	1	13	0
COc1ccc(CCn2c(C)cc(C(=O)CCl)c2C)cc1	40*	1	16	0
O=C(NCc1ccc2c(c1)OCO2)c1cc([N+](=O)[O-])cc([N+](=O)[O-])c1	-2	0	22	0
O=C(CCN1C(=O)c2ccccc2S1(=O)=O)Nc1ccccc1Cl	0	0	8	0
SMILES	TEAD-YAP block	GPR151 activ	MITF inh	FBW7 activator
CC(=O)c1cccc(-c2nc(NCCc3ccc(O)cc3)c3ncn(-c4ccccc4)c3n2)c1	72*	1	12	0
COc1ccc(Br)cc1C(=O)O	3	0	4	0
Cc1nc(C)n(-c2ccc(Nc3ncc4ccc(-c5cn[nH]c5)cc4n3)cc2)n1	73*	-1	11	0
COc1ccc(-c2c(C#N)c(N)nc3sc(C(N)=O)c(N)c23)cc1OC	-7	-1	17	0
CN1CCN(c2ccc(-c3cccc(C=O)c3)cn2)CC1	-30	-5	9	0
O=C(Nc1cccc(Cl)c1N1CCN(CCc2ccccc2)CC1)c1ccc(Br)o1	-4	23*	0	0
COc1cc(CN2CCC3(CCC(CNC(=O)c4csc(C)n4)O3)CC2)ccc1O (configuration not stated)	-13	0	-3	0
CCNc1nc(NCC)n2c(SCC(=O)Nc3cccc(Cl)c3C)nnc2n1	4	1	76*	0

Screens (PubChem)
